Source: PubChem BioAssay (NCI)
This is part of a sample that, as a whole, favours compounds with a hit. Of some 83,000 tested, about 20% had one in any assay.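 Assay: single dose, 48 h. Readout: percent growth (0 = no net growth; negative = cell death). Active: <10.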 Unmarked numbers belong to inactive results. The source made the active and inactive calls.

How the values were obtained:
Assay in all cases: NCI-60 one-dose screen, 48 h (100 = growth as untreated, 0 = no growth, -100 = all killed)
Conditions in all cases: 10 µM unless noted
[1] = system: T-47D breast
[2] = system: BT-549 breast
[3] = system: MDA-MB-435 melanoma
[4] = system: SW-620 colon
[5] = system: MCF7 breast
[6] = system: HCT-116 colon
[7] = system: HCC-2998 colon
[8] = system: KM12 colon

Compound	growth [1]	growth [2]	growth [3]	growth [4]	growth [5]	growth [6]	growth [7]	growth [8]
COC(=O)/C=C/c1c(C2(C)NC(=O)c3ccccc3N2)c(=O)oc2ccc(Cl)cc12 (stereo not given)	91.6%	87.4%	102%	96.3%	86.9%	88.6%	102%	93.4%
CCOC(=O)c1c(Nc2ccccc2)nn2c(-c3ccc(OC)cc3)ccnc12	75.1%	127%	90.4%	95.1%	89.9%	71.7%	95.7%	73.9%
Cc1ccc(-c2nnc(SCc3ccc(O)c4ncccc34)o2)cc1	13.4%	30%	17.7%	14.1%	10.6%	18.5%		11.4%
CN1CCN(c2nc(-c3csc(-c4ccccc4)n3)cc3ccccc23)CC1	-23.3% (active)	96.2%	7.31% (active)	-19.1% (active)	9.31% (active)	2.27% (active)	-84.7% (active)	18.7%
c1cc(-c2nc3ccc4[nH]ncc4c3c3c2CCCC3)[nH]n1	73.8%	31.2%	10.5%	25%	40%	25.6%	78.9%	24%
O=C(CCC(=O)N1CCOCC1)OCCCCCCSc1ccc([N+](=O)[O-])c2nonc12	-36.2% (active)	-52.5% (active)	-88.1% (active)	-54.9% (active)	-57.7% (active)	-54.7% (active)	-69.4% (active)	-68.7% (active)
C[C@@H]1C[C@H]2C(=O)O[C@@H](C)C(NC(=O)[C@H](Cc3cc(F)cc(F)c3)NC(=O)Nc3ccc(C4CC4)cc3F)C(=O)N3CCC[C@H]3C(=O)N3CCCC[C@H]3C(=O)N[C@@H](CO)C(=O)N2C1 (stereo not given in full)	21.7%	27.6%	17.9%	35.8%	16.1%	10.6%	24%	38%
CCOc1ccc(NC2=C(Cl)C(=O)c3nc(C)ccc3C2=O)cc1	-43.8% (active)	46.5%	-83.7% (active)	-55.3% (active)	-67% (active)	-83.6% (active)		57.4%
C#CCC#CCN1CCC[C@H]1C(=O)NCC(=O)OC	94.8%	-91.5% (active)	105%	113%	99.4%	104%		103%
CC1(C)CC[C@]2(C(=O)O)CC[C@]3(C)C(=CC[C@@H]4[C@@]5(C)CC/C(=N\OCCC#N)C(C)(C)[C@@H]5CC[C@]43C)[C@@H]2C1	104%	106%	101%	94.2%	95.5%	96.4%	116%	105%
COc1c(N2CC3CCCNC3C2)c(F)cc2c(=O)c(C(=O)N/N=C/c3ccccc3)cn(C3CC3)c12 (stereo not given)	101%	106%	101%	102%	84.1%	81.1%		101%
CS(=O)(=O)Nc1cc(-c2ccc3ncc(C#N)c(NCc4cccc(F)c4)c3c2)cnc1Cl	0.599% (active)	-17.4% (active)	5.21% (active)	6.55% (active)	0.85% (active)	4.35% (active)		6.28% (active)
CS(=O)(=O)Nc1cc(-c2ccc3ncc(C#N)c(N[C@H](CO)c4ccccc4)c3c2)cnc1Cl	28.3%	33.9%	47.2%	26.6%	17.7%	25.7%		70.2%
Cc1ccc(-c2nn(-c3ccccc3)cc2/C=C/C(=O)c2ccc(NC(=O)CCCCCCC(=O)NO)cc2)cc1	58.5%	108%	67.9%	75.1%	71.4%	33.6%	83.1%	78.2%
COCCNc1ccc2ncc(C#Cc3cncc(C(=O)Nc4ccc(CN5CCN(C)CC5)c(C(F)(F)F)c4)c3)n2n1	-7.3% (active)	-36.7% (active)	-24.8% (active)	-54.1% (active)	-30.7% (active)	-66.9% (active)		-9.09% (active)
Cc1ccc2c(c1)C(=O)/C(=C/c1cccc(F)c1)S2	101%	134%	98.1%	105%	73.7%	105%		101%
